Assay results from the supplement of paper PMC9844399.
Structures can show the parent of a compound that is named as a salt.

tested on: HeLa; test: nuclear count per well, robust Z-score vs DMSO; higher = more cells (less toxicity); settings: 10 µM; 6 h
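Also: Hoechst-stained nuclei counted by automated confocal imaging of four fields per well in 384-well plates, with the robust Z-score based on the per-plate DMSO median and robust SD.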

| SMILES | nuclear count per well |
| --- | --- |
| COc1ccc2cccc(CCNC(C)=O)c2c1 [Agomelatine] | -0.949 |
| O=C1Nc2ccc(I)cc2/C1=C/c1cc(Br)c(O)c(Br)c1 | 0.299 |
| C#C[C@]1(O)CC[C@H]2[C@@H]3CCc4cc(OC)ccc4[C@H]3CC[C@@]21C [Mestranol] | -1.59 |
| O=C(O)c1ccccc1 [Benzoic acid] | 0.407 |
| N[C@H]1C(O)O[C@H](CO)[C@@H](O)[C@@H]1O (some centres undefined) [Glucosamine HCl] | 1.11 |
| CC1(C)O[C@@H]2[C@@H](CO[C@@]3(COS(N)(=O)=O)OC(C)(C)O[C@@H]23)O1 [Topiramate] | 0.72 |
| CCN(CCO)CCCC(C)Nc1ccnc2cc(Cl)ccc12 (centres undefined) [Hydroxychloroquine Sulfate] | -1.11 |
| Cc1ccc(C)c(OCCCC(C)(C)C(=O)O)c1 [Gemfibrozil] | -0.452 |
| Cc1cccc(Nc2ccncc2S(=O)(=O)NC(=O)NC(C)C)c1 [Torsemide] | 0.994 |
| COc1ccc(-c2ccc3cc(C(=O)O)ccc3c2)cc1C12CC3CC(CC(C3)C1)C2 [Adapalene] | 0.562 |
| CCOc1ccccc1OCCN[C@H](C)Cc1ccc(OC)c(S(N)(=O)=O)c1 | 0.0182 |
| CCC(=O)NCC[C@@H]1CCc2ccc3c(c21)CCO3 [Ramelteon] | -0.354 |
| S=c1[nH]cnc2nc[nH]c12 [Mercaptopurine Hydrate] | -0.0295 |
| CC/C=C\C/C=C\C/C=C\C/C=C\C/C=C\C/C=C\CCC(=O)O [Docosahexaenoic acid(22:6 n-3)] | -0.118 |
| O=C(c1ccccc1)c1ccc2n1CCC2C(=O)O (centres undefined) [Ketorolac Tromethamine] | 0.37 |
| COc1ccc2cc3[n+](cc2c1OC)CCc1cc2c(cc1-3)OCO2 [Berberine chloride form] | -1.49 |
| CC1(C2CCCC2)Cc2cc(OCC(=O)O)c(Cl)c(Cl)c2C1=O (centres undefined) | 0.358 |
| CCN(CC)CCCC(C)Nc1ccnc2cc(Cl)ccc12 (centres undefined) [Chloroquine Diphosphate] | 0.538 |
| COc1cccc2c1C(=O)c1c(O)c3c(c(O)c1C2=O)C[C@@](O)(C(=O)CO)C[C@@H]3O[C@H]1C[C@H](N)[C@@H](O)[C@H](C)O1 | -8.97 |
| CN1C(CCl)Nc2cc(Cl)c(S(N)(=O)=O)cc2S1(=O)=O (centres undefined) [Methyclothiazide] | 0.529 |

| SMILES | nuclear count per well |
| --- | --- |
| COc1ccc(/C=C/c2cc(OC)cc(=O)o2)cc1 [Yangonin] | -0.102 |
| CCc1cccc2c3c([nH]c12)C(CC)(CC(=O)O)OCC3 (centres undefined) [Etodolac] | -1.07 |
| CCN(CC)CCCCN1c2ccccc2Oc2ccc(Cl)cc21 [Akt Inhibitor X] | 0.772 |
| CNC(=O)c1ccccc1Oc1nc(Nc2cc(OC)c(OC)c(OC)c2)ncc1Br | -2.32 |
| CCCNC(=O)NS(=O)(=O)c1ccc(Cl)cc1 [Chlorpropamide] | -0.00913 |
| CC(C)N1CCN(c2ccc(OCC3COC(Cn4cncn4)(c4ccc(Cl)cc4Cl)O3)cc2)CC1 (centres undefined) [Terconazole] | 0.17 |
| CNC(C)C1CCC(N)C(OC2C(N)CC(N)C(OC3OCC(C)(O)C(NC)C3O)C2O)O1 (centres undefined) [Gentamycin Sulfate] | -0.303 |
| NC(=O)N1c2ccccc2CC(=O)c2ccccc21 [Oxcarbazepine] | 0.119 |
| Clc1cccc(Cl)c1NC1=NCCN1 | -0.389 |
| COc1ccc(CC2c3cc(OC)c(OC)cc3CC[N+]2(C)CCC(=O)OCCCCCOC(=O)CC[N+]2(C)CCc3cc(OC)c(OC)cc3C2Cc2ccc(OC)c(OC)c2)cc1OC (centres undefined) [Atracurium Besylate] | -0.75 |
| CC(C)(O/N=C(\C(=O)N[C@@H]1C(=O)N2C(C(=O)[O-])=C(C[n+]3ccccc3)CS[C@H]12)c1csc(N)n1)C(=O)O [Ceftazidime] | 0.671 |
| COc1cc2nc(N3CCN(C(=O)c4ccco4)CC3)nc(N)c2cc1OC [Prazosin hydrochloride] | 0.511 |
| Nc1nc2c(ncn2COC(CO)CO)c(=O)[nH]1 [Ganciclovir] | 0.393 |
| CCCCC1C(=O)N(c2ccccc2)N(c2ccccc2)C1=O [Phenylbutazone] | 0.422 |
| CC(C(C)N1CC(=O)NC(=O)C1)N1CC(=O)NC(=O)C1 (centres undefined) | -2.95 |
| NC(=O)c1cn(Cc2c(F)cccc2F)nn1 [Rufinamide] | 0.985 |
| CO/N=C(\C(=O)N[C@@H]1C(=O)N2C(C(=O)O)=C(C[N+]3(C)CCCC3)CS[C@H]12)c1csc(N)n1 | -0.191 |
| CC(C)n1cnc2c(NCc3ccccc3)nc(NCCO)nc21 [N9-Isopropylolomoucine] | -0.00467 |
| c1cnc2cc3c(cc2n1)[C@@H]1CNC[C@H]3C1 [Varenicline Tartrate] | 0.658 |
